For experiment [1], the target named is Lysosomal acid glucosylceramidase (Homo sapiens) (UniProt P04062). In words: Glucocerebrosidase-p2 (AID 348; in the data active = potency below about 10 µM; also: potency is read from the fitted curve at half-maximal effect). The conditions noted are these: purified GBA, blue fluorogenic substrate, 40 min. The method, boiled down: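 Compounds titrated from 0.6 nM upwards against 0.2 nM enzyme in pH 5.9 citric acid/KH2PO4, taurocholate, tween-20; blue fluorogenic substrate 80 uM, 40 min room temperature, stopped and read Ex 365/Em 440 for AC50.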
Lysosomal acid glucosylceramidase (Homo sapiens), sequence (P04062 whole entry, looked up): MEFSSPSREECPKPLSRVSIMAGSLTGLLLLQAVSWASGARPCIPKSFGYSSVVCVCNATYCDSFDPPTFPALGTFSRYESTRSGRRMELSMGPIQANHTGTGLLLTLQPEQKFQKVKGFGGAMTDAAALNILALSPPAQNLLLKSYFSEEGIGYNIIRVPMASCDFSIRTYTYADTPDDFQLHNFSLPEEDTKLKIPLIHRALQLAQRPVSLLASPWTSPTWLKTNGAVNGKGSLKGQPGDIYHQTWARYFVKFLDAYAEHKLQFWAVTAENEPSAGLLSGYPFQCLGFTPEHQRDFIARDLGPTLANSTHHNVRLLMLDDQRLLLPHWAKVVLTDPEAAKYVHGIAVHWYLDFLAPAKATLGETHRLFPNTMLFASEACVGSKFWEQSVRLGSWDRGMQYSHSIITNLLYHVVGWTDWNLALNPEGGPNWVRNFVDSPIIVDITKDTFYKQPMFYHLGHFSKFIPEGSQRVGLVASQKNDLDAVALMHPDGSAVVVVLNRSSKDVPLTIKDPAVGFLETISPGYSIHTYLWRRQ

A short description of experiment [2]: AP1 Signaling Pathway (AID 357). Also: % is scaled to controls: 0 for no effect and ±100 for the full control effect. The conditions noted are these: ME-180 AP-1-bla reporter, EGF-induced, beta-lactamase ratio, 5 h; at 7.69 µM (top of the series) unless noted. The method, boiled down: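 ME-180 cells with beta-lactamase reporter under AP-1 response element, stimulated with EC50 EGF; compounds tested in titration series, 5 h at 37 °C. CCF4 substrate added 2.5 h at room temperature; 460/530 nm emission ratio gave %activity and AC50.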

The target of experiment [3] is Cytochrome P450 1A2 (Homo sapiens) (UniProt P05177). In words: p450-cyp1a2 (AID 410; calls by dose curve; also: potency is read from the fitted curve at half-maximal effect). The conditions noted are these: recombinant CYP1A2, luciferin-ME demethylation, luminescence; series mostly up to 57 µM. The method, boiled down:
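20nM CYP1A2 with 100uM Luciferin-ME (at Km) in 100mM KPO4; compound preincubated 10 min, NADPH regeneration added, 60 min at room temperature. Luciferin quantified by luminescence after detection reagent; normalized to 57 uM furafylline.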

Experiment [4] is described as follows: NFAT Signaling Pathway (AID 444).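 Also: carbachol stimulus at about its EC50 of 1 µM final; % is scaled to controls: 0 for no effect and ±100 for the full control effect.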 To be noted: Jurkat NFAT-bla M1, carbachol, beta-lactamase ratio, 5 h; at 7.69 µM (top of the series) unless noted. The method in brief:
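Jurkat cells carrying an NFAT-driven β-lactamase reporter and co-transfected muscarinic M1 receptor were treated with compound plus carbachol (1 uM final, an EC50 level) for 5 h at 37 °C. CCF4 loading followed for 1 h at RT; 460/530 nm ratio gave %activity.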

Experiment [5] is described as follows: Stat Signaling Pathway (AID 446).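 Also: ME-180 cervical cancer cells given 40 pM IL-6 alongside compound; SIE-controlled beta-lactamase reporter measured as 460/530 nm FRET emission ratio; % is scaled to controls: 0 for no effect and ±100 for the full control effect.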 The conditions noted are these: ME-180 (cervical carcinoma) SIE beta-lactamase reporter, IL-6 stimulated, 5 h; at 7.69 µM (top of the series) unless noted. The method in brief:
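ME-180 cells carrying a SIE-driven beta-lactamase reporter are stimulated with 40 pM IL-6 for 5 h at 37C in the presence of compound. The 460/530 nm FRET substrate ratio is read after 2.5 h at RT. Data are normalised to 300 pM IL-6 and to 125 nM JAK inhibitor controls.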

The target of experiment [6] is Glucocorticoid receptor (Homo sapiens) (UniProt P04150). In words: GR-EFC Redistribution (AID 451; calls by dose curve; also: potency is read from the fitted curve at half-maximal effect). To be noted: CHO-K1 GR-EFC translocation, beta-gal luminescence, 2 h. The method, boiled down:
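CHO-K1 cells stably expressing nuclear-localized β-gal enzyme acceptor and GR fused C-terminally to the enzyme donor fragment; ligand-driven nuclear translocation restores β-gal by complementation. Compounds titrated up to 46 uM final, 2 h at 37 °C; luminescence read.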

For experiment [7], the target named is Mitogen-activated protein kinase 10 (Mus musculus) (UniProt Q61831). In words: JNK3 AlphaScreen Assay (AID 530).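 Also: kinase came from lysate of stimulated human HepG2 cells; signal reports phosphorylation of biotinylated GST-cJun 1-79 at Ser73 with 10 µM ATP; % is scaled to controls: 0 for no effect and ±100 for the full control effect.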 The conditions noted are these: JNK3 lysate, c-Jun phosphorylation; series mostly up to 57.1 µM. The method, boiled down:
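Inhibitors reduce antibody binding to phosphorylated biotin-cJun, lowering AlphaScreen luminescence. Lysates from HepG2 cells pre-activated by IL-1beta plus TNF-alpha supplied JNK3; compounds were titrated.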

The target of experiment [8] is Cytochrome P450 3A4 (Homo sapiens) (UniProt P08684). In words: qHTS Assay for Inhibitors and Substrates of Cytochrome P450 3A4 (AID 884; active = well fitted curve in the direction sought with a large enough effect; an effect the other way counts as inactive or inconclusive; also: % is scaled to controls: 0 for no effect and ±100 for the full control effect; nearly all actives have a fitted effect of over 50% in size). To be noted: recombinant CYP3A4, Luciferin-PPXE luminescence; series mostly up to 57.1 µM. The method in brief: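 20 nM human CYP3A4 with 25 uM Luciferin-PPXE (at KM) in 200 mM KPO4, preincubated 10 min with compound; NADPH regeneration started a 60 min RT reaction. Luciferin detected by luminescence, normalized to 57 uM ketoconazole as full inhibition.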
Cytochrome P450 3A4 (Homo sapiens), sequence (P08684 whole entry, looked up): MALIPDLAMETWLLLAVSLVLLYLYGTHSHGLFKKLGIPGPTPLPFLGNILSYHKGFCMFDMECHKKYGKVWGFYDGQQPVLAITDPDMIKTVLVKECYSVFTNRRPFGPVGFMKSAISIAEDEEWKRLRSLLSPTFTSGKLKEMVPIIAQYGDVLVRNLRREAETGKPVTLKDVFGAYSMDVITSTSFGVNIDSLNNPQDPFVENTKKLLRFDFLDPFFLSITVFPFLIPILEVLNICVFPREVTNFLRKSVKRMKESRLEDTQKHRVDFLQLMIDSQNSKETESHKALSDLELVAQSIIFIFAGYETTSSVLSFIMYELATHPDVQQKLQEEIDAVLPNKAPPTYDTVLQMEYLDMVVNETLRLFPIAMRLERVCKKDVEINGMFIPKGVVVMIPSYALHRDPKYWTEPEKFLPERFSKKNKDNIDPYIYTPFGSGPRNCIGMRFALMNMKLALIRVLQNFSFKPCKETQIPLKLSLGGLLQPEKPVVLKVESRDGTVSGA

The nature of experiment [9]: qHTS Assay for Lipid Storage Modulators (AID 1519; calls by dose curve). The conditions noted are these: Drosophila S3 cells, BODIPY lipid droplet/cell ratio, laser cytometry, cells loaded with oleic acid; for activity change, negative = inhibition: at 57.5 µM (top of the series). The method in brief:
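Cells seeded at 5,000 per well were treated with compounds over a concentration series and loaded with oleic acid (400 uM, as added). Lipid droplet fluorescence (488 nm excitation, 500-530 nm channel) was read by laser-scanning cytometry and normalized to 20 uM Triacsin C.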

A short description of experiment [10]: Primary qHTS for small molecule stabilizers of the endoplasmic reticulum resident proteome: Secreted ER Calcium Modulated Protein (SERCaMP) assay (AID 1508630; active = well fitted curve in the direction sought with a large enough effect; an effect the other way counts as inactive or inconclusive; also: % is scaled to controls: 0 for no effect and ±100 for the full control effect). To be noted: SH-SY5Y GLuc-SERCaMP (Gaussia luciferase released on ER calcium loss) secretion, thapsigargin, luminescence; series mostly up to 38.4 µM. The method, boiled down: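 GLuc-SERCaMP-expressing SH-SY5Y cells, pretreated 16 h with compound, are challenged with thapsigargin to empty ER calcium stores; after 4 h, coelenterazine is added directly to the medium and luminescence is imaged.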

For experiment [11], the target named is Cytochrome P450 2C19 (Homo sapiens) (UniProt P33261). In words: qHTS Assay for Inhibitors and Substrates of Cytochrome P450 2C19 (AID 899; active = well fitted curve in the direction sought with a large enough effect; an effect the other way counts as inactive or inconclusive; also: potency is read from the fitted curve at half-maximal effect; nearly all actives have a fitted effect of over 60% in size). To be noted: recombinant CYP2C19, luciferin-H EGE luminescence; series mostly up to 57.1 µM. The method in brief: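 NADPH-dependent conversion of Luciferin-H EGE (10uM, at KM) by 5nM enzyme in 50mM KPO4, 60 min at 37C following 10 min compound preincubation. Stopped with luciferin detection buffer; luminescence read after 20 min.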
Cytochrome P450 2C19 (Homo sapiens), sequence (P33261 whole entry, looked up): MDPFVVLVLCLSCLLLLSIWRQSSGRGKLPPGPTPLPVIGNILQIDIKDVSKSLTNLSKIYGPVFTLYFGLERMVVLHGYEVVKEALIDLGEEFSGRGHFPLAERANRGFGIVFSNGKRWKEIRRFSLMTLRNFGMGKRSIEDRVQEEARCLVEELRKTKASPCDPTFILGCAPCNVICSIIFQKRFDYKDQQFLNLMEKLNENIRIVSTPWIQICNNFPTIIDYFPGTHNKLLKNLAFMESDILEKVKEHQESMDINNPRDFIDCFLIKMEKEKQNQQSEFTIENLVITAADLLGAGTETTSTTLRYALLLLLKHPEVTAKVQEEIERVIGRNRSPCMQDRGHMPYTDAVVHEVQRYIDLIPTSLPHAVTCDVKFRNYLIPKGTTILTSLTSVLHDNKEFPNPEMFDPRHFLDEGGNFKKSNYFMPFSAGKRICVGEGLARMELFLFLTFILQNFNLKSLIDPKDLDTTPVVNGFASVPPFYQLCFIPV

In experiment [12] the target is 3',5'-cyclic-AMP phosphodiesterase 4B (Homo sapiens) (UniProt Q07343). In words: qHTS Assay for Inhibitors of PDE-IV (AID 607; active = well fitted activation curve with a large enough effect in the main read-out, with a control signal flat, not every such curve was filed as active; also: % of control where 0% means no effect). To be noted: HEK293 ACTOne CNG channel cells, membrane potential fluorescence; series mostly up to 22.9 µM. The method, boiled down: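 HEK293 ACTOne cells with CNG channel (1000/well), endogenous PDE4; membrane potential dye, compounds up to 22.9 uM final. Fluorescence Ex 535/Em 590; RO 20-1724 (100 uM final) as reference.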
3',5'-cyclic-AMP phosphodiesterase 4B (Homo sapiens), sequence (Q07343 whole entry, looked up): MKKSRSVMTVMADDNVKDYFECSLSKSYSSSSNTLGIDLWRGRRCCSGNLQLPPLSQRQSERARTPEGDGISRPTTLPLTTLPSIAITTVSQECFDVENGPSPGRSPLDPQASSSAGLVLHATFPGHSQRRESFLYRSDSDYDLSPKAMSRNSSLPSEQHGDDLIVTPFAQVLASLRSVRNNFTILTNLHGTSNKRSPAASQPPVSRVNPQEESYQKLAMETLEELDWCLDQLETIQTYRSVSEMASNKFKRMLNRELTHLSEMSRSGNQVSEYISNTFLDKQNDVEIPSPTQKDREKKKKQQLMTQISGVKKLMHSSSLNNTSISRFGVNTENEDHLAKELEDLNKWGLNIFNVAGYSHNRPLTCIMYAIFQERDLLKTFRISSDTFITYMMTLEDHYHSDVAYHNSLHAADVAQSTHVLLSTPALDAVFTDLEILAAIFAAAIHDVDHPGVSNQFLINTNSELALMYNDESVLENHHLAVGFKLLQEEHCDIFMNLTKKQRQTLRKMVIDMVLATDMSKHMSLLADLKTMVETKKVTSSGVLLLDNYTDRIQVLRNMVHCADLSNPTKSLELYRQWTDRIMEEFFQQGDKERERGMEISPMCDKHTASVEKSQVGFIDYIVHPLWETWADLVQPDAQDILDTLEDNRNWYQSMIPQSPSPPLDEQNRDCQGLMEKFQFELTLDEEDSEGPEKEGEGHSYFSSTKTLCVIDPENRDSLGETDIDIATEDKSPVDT

Experiment [13] deals with Cytochrome P450 3A4 (Homo sapiens) (UniProt P08684). In words: qHTS Assay for Activators of Cytochrome P450 3A4 (AID 885; active = well fitted curve in the direction sought with a large enough effect; an effect the other way counts as inactive or inconclusive; also: nearly all actives have a fitted effect of over 65% in size). To be noted: recombinant CYP3A4, Luciferin-PPXE luminescence, 60 min; series mostly up to 57.1 µM. The method in brief: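 Human CYP3A4 (20 nM) with Luciferin-PPXE at 25 uM (its KM) in 200 mM KPO4; 10 min compound preincubation, then NADPH regeneration and 60 min reaction at RT. Luciferin read by luminescence; normalized to 57 uM ketoconazole full inhibition.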

Experiment [14] deals with Cytochrome P450 2D6 (Homo sapiens) (UniProt P10635). In words: qHTS Assay for Inhibitors and Substrates of Cytochrome P450 2D6 (AID 891; active = well fitted curve in the direction sought with a large enough effect; an effect the other way counts as inactive or inconclusive;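 also: luciferin methyl ether substrate demethylated by CYP2D6 with NADPH regeneration; % is scaled to controls: 0 for no effect and ±100 for the full control effect; nearly all actives have a fitted effect of over 60% in size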). To be noted: recombinant CYP2D6, luciferin-ME EGE luminescence; series mostly up to 57.1 µM. The method in brief:
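Human CYP2D6 (5 nM) with 30 uM Luciferin-ME EGE (at Km) in 100 mM KPO4, compound preincubated 10 min, then NADPH regeneration system for 60 min at room temperature. Luciferin read by luminescence; normalized to 1.43 uM quinidine.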

Where [15] appears, read: measured here: cell count channel max response.
The mark [16] stands for this setting: measured here: lipid channel max response.

Structures are written as SMILES. Inconclusive results are not listed. Active and inactive are the calls of the source. Unless noted, calls follow the shape of the dose curve; as a rule, active = well fitted curve in either direction with a large enough effect (not every such curve was filed as active); inconclusive = small, poorly fitted or top-dose-only effect, or another doubt; inactive = flat fitted curve, though single readings scatter.

Consider seven compounds from PubChem BioAssay (NCATS).

Cytochrome P450 1A2 (Homo sapiens), sequence (P05177 whole entry, looked up): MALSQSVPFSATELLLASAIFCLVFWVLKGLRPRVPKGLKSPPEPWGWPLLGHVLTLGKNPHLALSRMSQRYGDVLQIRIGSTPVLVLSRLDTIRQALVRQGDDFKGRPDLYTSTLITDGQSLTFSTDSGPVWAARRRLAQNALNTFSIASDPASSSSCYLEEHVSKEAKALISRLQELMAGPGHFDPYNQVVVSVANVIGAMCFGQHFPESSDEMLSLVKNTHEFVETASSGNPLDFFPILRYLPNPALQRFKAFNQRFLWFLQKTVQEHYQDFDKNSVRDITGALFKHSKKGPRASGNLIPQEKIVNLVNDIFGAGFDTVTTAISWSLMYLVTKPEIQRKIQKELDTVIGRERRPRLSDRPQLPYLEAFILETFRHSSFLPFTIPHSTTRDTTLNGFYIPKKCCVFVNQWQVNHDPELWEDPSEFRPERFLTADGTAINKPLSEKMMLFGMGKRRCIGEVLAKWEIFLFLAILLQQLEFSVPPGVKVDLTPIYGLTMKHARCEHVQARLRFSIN
Glucocorticoid receptor (Homo sapiens), sequence (P04150 whole entry, looked up, the tested form may be a part): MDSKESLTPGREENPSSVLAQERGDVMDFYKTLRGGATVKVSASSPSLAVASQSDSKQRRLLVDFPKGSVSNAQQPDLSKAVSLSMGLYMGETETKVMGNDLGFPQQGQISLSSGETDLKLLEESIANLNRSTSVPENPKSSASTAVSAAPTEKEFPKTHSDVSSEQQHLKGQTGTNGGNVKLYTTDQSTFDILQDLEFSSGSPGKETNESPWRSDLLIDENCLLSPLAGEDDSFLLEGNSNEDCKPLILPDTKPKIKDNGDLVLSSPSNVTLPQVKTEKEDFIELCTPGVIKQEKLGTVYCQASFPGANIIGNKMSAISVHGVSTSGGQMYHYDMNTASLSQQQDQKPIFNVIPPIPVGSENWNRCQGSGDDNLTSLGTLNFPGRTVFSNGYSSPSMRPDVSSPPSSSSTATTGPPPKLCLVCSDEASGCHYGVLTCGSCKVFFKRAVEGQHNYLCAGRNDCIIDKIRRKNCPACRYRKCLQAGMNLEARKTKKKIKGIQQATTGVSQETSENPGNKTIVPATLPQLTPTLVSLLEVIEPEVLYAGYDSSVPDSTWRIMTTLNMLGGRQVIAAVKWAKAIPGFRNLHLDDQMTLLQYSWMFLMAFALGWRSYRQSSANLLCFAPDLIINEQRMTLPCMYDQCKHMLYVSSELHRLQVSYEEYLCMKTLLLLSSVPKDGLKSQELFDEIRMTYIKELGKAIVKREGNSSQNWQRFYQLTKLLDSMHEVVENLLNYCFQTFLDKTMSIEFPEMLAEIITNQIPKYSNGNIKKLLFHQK
Cytochrome P450 2D6 (Homo sapiens), sequence (P10635 whole entry, looked up): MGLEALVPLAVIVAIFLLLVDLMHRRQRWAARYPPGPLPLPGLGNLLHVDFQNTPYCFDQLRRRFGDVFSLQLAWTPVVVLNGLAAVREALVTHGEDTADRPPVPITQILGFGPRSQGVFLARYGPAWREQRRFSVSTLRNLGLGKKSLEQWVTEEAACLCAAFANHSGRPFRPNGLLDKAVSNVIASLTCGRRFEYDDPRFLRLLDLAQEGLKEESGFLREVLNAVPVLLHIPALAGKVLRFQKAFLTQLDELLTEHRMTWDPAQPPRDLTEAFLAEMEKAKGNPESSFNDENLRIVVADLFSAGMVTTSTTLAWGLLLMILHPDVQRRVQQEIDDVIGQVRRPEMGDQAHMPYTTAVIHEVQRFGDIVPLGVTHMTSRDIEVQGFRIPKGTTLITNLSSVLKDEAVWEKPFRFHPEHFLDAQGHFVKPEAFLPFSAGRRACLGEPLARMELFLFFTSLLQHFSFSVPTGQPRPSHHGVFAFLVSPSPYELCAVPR

On to `COC(=O)N1CCC2(CCN(Cc3nccs3)CC2)CC1`, for which the Potency is > 11.4 µM (inactive) in [1] and > 46 µM (inactive) in [6]. Besides, the values for the activity change, negative = inhibition in experiment [2], in experiment [4] and in experiment [9] were -10.7% (inactive), -25.8% (inactive) and 2.86% (inactive), respectively. In addition, the Potency result in experiment [3], in experiment [8] and in experiment [10] was “inactive” throughout. Moreover, in [5], the activity, negative = inhibition is 0.339% (inactive). For the same compound, in experiment [7], the call was inactive. The results for the max response in experiment [9] (setting [15]) and in [9] (setting [16]) were 6.91% and 13.2%, respectively.

Turning to `O=C(c1cccc(F)c1)N1CCC2(CCCN(c3ncccn3)C2)CC1`, the Potency in experiment [1] was > 11.4 µM (inactive); in experiment [3] it was 25.1 µM (active); in [6], > 46 µM (inactive); in experiment [11], 6.31 µM (active). Moreover, the activity change, negative = inhibition is 4.38% (inactive) in [2], -6.9% (inactive) in [4] and 3.73% (inactive) in experiment [9]. Also, the activity, negative = inhibition in experiment [5] was -4.43% (inactive). Also, in [7], the outcome was inactive. Further, the results for the max response in [9] (setting [15]) and in experiment [9] (setting [16]) were 1% and 9.03%, respectively. The Potency entry in experiment [10] is “inactive”.

Consider `O=C(Oc1ccccc1)N1CCC[C@@]2(CCN(c3ncccn3)C2)C1`, for which the Potency in experiment [1] is > 11.4 µM (inactive); in experiment [3], 12.6 µM (active); in [6], > 46 µM (inactive); in experiment [11], 2.51 µM (active). For the same compound, the results for the activity change, negative = inhibition in [2], in experiment [4] and in experiment [9] were 2.93% (inactive), -0.482% (inactive) and 4.5% (inactive), respectively. In addition, in [5], the activity, negative = inhibition is 9% (inactive). The compound was called inactive in experiment [7]. Moreover, the Potency result in experiment [12], in experiment [13] and in experiment [10] was “inactive” each time. In addition, the results for the max response in experiment [9] (setting [15]) and in experiment [9] (setting [16]) were 8.9% and 17.1%, respectively.

For `COc1ccc(NC(=O)N2CC[C@@]3(CCCN(C(=O)c4cnccn4)C3)C2)cc1`, the Potency in [1] was > 11.4 µM (inactive); in [6], > 46 µM (inactive). Further, the activity change, negative = inhibition in experiment [2] is -10.4% (inactive); in [4], -2.83% (inactive); in [9], 4.73% (inactive). Also, the Potency entry in [3], in experiment [12], in experiment [14] and in [10] was “inactive” each time. In addition, the activity, negative = inhibition in [5] is 6.32% (inactive). Besides, in experiment [7], the call was inactive. Further, the max response in experiment [9] (setting [15]) was 2.35%; in [9] (setting [16]) it was 9.8%.

Turning to `O=C(c1ccco1)N1CCC2(CC1)CCN(c1cccc(-c3ccccc3)c1)CC2`, the Potency in experiment [1] was > 11.4 µM (inactive); in [3], 15.8 µM (active); in experiment [6] it was > 46 µM (inactive). Moreover, the activity change, negative = inhibition in [2] was 8.59% (inactive); in [4] it was -13.9% (inactive); in experiment [9], 5.77% (inactive). In [5], the activity, negative = inhibition is -16.1% (inactive). Further, the Potency entry in [12] and in experiment [10] was “inactive” each time. For the same compound, the max response was -0.036% in experiment [9] (setting [15]) and 9.11% in [9] (setting [16]).

In the case of `O=C(c1cnccn1)N1CCC2(CC1)CN(c1ccncc1)C2`, the Potency in [1] was > 11.4 µM (inactive); in experiment [6] it was > 46 µM (inactive). Further, the activity change, negative = inhibition in experiment [2] is 4.42% (inactive); in experiment [4], -19.4% (inactive); in [9] it was -0.9% (inactive). In addition, the Potency entry in experiment [3], in experiment [12] and in experiment [10] was “inactive” each time. Besides, the activity, negative = inhibition in [5] is 2.09% (inactive). The max response is -18.2% in experiment [9] (setting [15]) and -17.9% in experiment [9] (setting [16]).

With `CS(=O)(=O)N1CCC[C@@]2(CCN(c3ccccc3)C2)C1`, the Potency in experiment [1] is > 11.4 µM (inactive); in experiment [3], 31.6 µM (active); in [6], > 46 µM (inactive); in [11], 3.16 µM (active). The activity change, negative = inhibition in [2] is -11.3% (inactive); in experiment [4], -3.01% (inactive); in experiment [9], -16.2% (inactive). Moreover, the activity, negative = inhibition in experiment [5] was -2.15% (inactive). Besides, the result in experiment [7] was inactive. Besides, the Potency entry in experiment [12], in [13] and in experiment [10] was “inactive” throughout. Further, the values for the max response in experiment [9] (setting [15]) and in experiment [9] (setting [16]) were 2% and -14%, respectively.
